# This is a sample that favours compounds with a hit; in the whole collection about 7.5% have one here.
# NPC1 promoter act: NPC1 promoter activation | Huh7 NPC1 promoter luciferase reporter, 24 h | 320,000 tested, 2.4% active | Potency, µM (highest dose often 9.22 µM), for inactives: top-dose activation, hits mostly activators | AID 485313; also: % of control where 0% means no effect; nearly all actives have a fitted effect of over 60% in size
#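 Stably transfected Huh7 (NPC1 promoter→luciferase), 1500 cells/well in Opti-MEM + 10% FBS, 2 h settle, then compound 24 h at 37 °C. Luminescence after 10 min with Amplite reagent.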
# FLuc counter: firefly luciferase modulation, counter-screen for miR-21 project | 360,000 tested, 6.9% active | purified FLuc, Km substrates, luminescence inhibition | Potency, µM (series often up to 57.5 µM), inactives show at the top dose activity change, negative = inhibition, most hits filed as inhibitors | AID 588342;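 also: plate controls were vehicle for no effect and reference inhibitor for full effect; nearly all actives have a fitted effect of over 55% in size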
# Target sequence (P08659 whole entry, looked up): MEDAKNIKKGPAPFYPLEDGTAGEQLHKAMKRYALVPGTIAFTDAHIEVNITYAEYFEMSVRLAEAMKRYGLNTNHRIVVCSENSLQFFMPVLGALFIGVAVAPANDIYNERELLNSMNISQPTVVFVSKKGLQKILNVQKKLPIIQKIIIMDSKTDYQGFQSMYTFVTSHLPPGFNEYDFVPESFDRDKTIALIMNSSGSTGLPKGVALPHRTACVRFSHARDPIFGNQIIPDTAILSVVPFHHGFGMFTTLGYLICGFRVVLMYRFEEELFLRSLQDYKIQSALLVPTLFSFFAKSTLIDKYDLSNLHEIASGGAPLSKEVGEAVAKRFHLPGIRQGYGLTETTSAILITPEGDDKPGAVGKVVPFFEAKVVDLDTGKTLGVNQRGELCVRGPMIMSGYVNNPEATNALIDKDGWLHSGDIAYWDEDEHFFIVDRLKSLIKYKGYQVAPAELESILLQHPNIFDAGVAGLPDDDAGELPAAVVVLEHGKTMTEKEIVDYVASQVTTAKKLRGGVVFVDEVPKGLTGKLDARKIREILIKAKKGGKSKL
#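 Purified P. pyralis luciferase (10nM final) with 10uM D-luciferin and 10uM ATP (Km levels) in 50mM Tris acetate pH 7.5, 10mM Mg acetate, 0.01% Tween-20, 0.05% BSA; qHTS 6-point titration, ~60 µM downward; luminescence read.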
# SMN2 splice enh: enhancers of SMN2 splice variant expression. HEK293 SMN2-luciferase splicing reporter, luminescence, 30-36 h. 210,000 tested, 2.8% active. Potency, µM (titrated, usually from 46.1 µM), inactives show at the highest dose activity change, positive = activation, hits mostly activators; also: % of control where 0% means no effect; nearly all actives have a fitted effect of over 55% in size
#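 qHTS luciferase splicing reporter: luminescence rises when SMN2 exon 7 is included in transfected HEK293 cells. Compound exposure lasted 30-36 h at 37C, with 4.5 mM final sodium butyrate as control, followed by a ONE-Glo read.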
# Rab9 promoter act: Rab9 promoter activation; Huh7 Rab9 promoter-luciferase reporter, luminescence, 24 h; Potency, µM (series often up to 9.22 µM), for the others: at the highest dose activation, negative = inhibition, most hits filed as activators; 320,000 tested, 2.8% active; also: % of control where 0% means no effect; nearly all actives have a fitted effect of over 60% in size
#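 Measured in stably transfected Huh7 cells bearing a Rab9 promoter–luciferase construct: 24 h compound treatment at 37 °C, followed by luminescence detection.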
# ELG1 genotoxic: induces genotoxicity in HEK293T cells with luciferase-tagged ELG1. HEK293T ELG1-luciferase reporter, luminescence, 16 h. 330,000 tested, 1.3% active. Potency, µM (series often up to 46 µM), for the others: at the top dose activity change, positive = activation, usual class: activators. AID 504466; also: % of control where 0% means no effect; nearly all actives have a fitted effect of over 60% in size
#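 After overnight (16 hr) compound treatment at 37 °C, ELG1-luciferase HEK293T cells were lysed with ONE-Glo; luminescence quantified 30 min later at room temperature.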
# Starred values were filed as active, the others as inactive; ? = inconclusive; . = no result shown; [ ] = another dose, or the depositor's remark. Calls follow the shape of the dose curve; as a rule, active = well fitted curve in the direction sought with a large enough effect; inconclusive = small, poorly fitted or top-dose-only effect, or another doubt; inactive = no such curve, though single readings can be large; an effect the other way counts as inactive or inconclusive. Potency is read from the fitted curve at half-maximal effect.
SMILES,NPC1 promoter act,FLuc counter,SMN2 splice enh,Rab9 promoter act,ELG1 genotoxic
O=C1/C(=C/C=C/c2ccccc2)Oc2c1ccc(O)c2CN1CCN(CCO)CC1,-4%,12µM*,.,-7%,0%
O=C(N/N=C/c1cccnc1)c1cc(-c2ccc(Br)cc2)nc2ccccc12,-16%,6.7µM*,.,0%,-4%
CC(C)C[C@@H](CC(=O)N[C@@H](CCCN)CC(=O)N[C@@H]1CCCC[C@H]1C(=O)N[C@H](CC(=O)N[C@@H](CCC(=O)O)CC(=O)O)CC(C)C)NC(=O)[C@@H]1CCCC[C@H]1N,.,.,6%,.,.
CCn1nc(C)c2c(-c3ccccc3)cc(=O)n(C(C)C(=O)Nc3cc(C)ccc3C)c21 (stereo not given),.,-10%,.,.,.
O=C1NC(=Nc2cccnc2)S/C1=C\c1cccc(F)c1,-1%,30µM*,.,7%,3%
COc1cccc(NC(=O)N2CCc3ccccc3C2)c1,4µM*,17µM*,.,2.8µM*,?
Cc1[nH]c2ccccc2c1C(=O)C(=O)Nc1ccc2c(c1)OCCO2,?,15µM*,.,?,17%
O=C1CCOc2cc(OCc3ccccc3)ccc21,1µM*,1.5µM*,2.2µM*,1µM*,10µM*
COc1ccc(S(=O)(=O)N2CCC(N3CCN(c4ccccc4OC)CC3)CC2)cc1,-2%,1%,.,-4%,-2%
CCOC(=O)C1CCCN(C(=O)Cn2ncc3c(C)n(Cc4ccc(Cl)cc4)c(C)c3c2=O)C1 (stereo not given),.,-15%,-3%,.,.
Cc1c(C(=O)O)sc2nc(/C=C/c3cccc(O)c3)[nH]c(=O)c12,-12%,17µM*,.,-7%[1.84 µM],0%
COC(=O)c1ccccc1NC(=O)c1cc(-c2ccco2)on1,24%,-2%,.,?,4%
CCCCOCCCNC(=O)CN1C(=O)c2ccccc2C1=O,1%,3%,3%,-2%,0%
CC1(c2ccccc2)NC(=O)N(CC(=O)Nc2ccc(Cl)c(S(=O)(=O)N3CCCCC3)c2)C1=O (stereo not given),-1%,0%,.,2%,-14%
Cc1cccc(OCC(=O)Nc2cccc(-c3nnc(-c4ccccc4)o3)c2)c1C,?,2%,10µM*,20%,5%
CCOC(=O)C1CCN(c2ncnc3c2cnn3-c2ccccc2)CC1,-1%,?,18%,-1%,?
CCOC(=O)c1sc(SCC(=O)Nc2ccc(N(C)C)cc2)nc1N,-1%,6µM*,-7%,-11%,13%
O=C1OC(c2ccc(F)cc2)=N/C1=C\c1ccc(Br)o1,-11%,6µM*,8%,-1%,0%
Cc1cc(=O)oc2cc(NC(=O)C(C)Oc3ccc(F)cc3)ccc12 (stereo not given),-1%,1%,.,-2%,8%
Cc1nc(S(=O)(=O)Cc2ccc(Cl)cc2)nc2c1CCC2,-4%,-2%,1%,-29%,-3%
CCOc1ncccc1C(=O)OCC(=O)c1cc(C)n(Cc2ccco2)c1C,0.35µM*,0.85µM*,13%,0.5µM*,6.5µM*
O=S(=O)(c1ccc(-c2cn3ccccc3n2)cc1)N1CCOCC1,3%,?,-43%,2%,11%
CCn1c(SCC(=O)NCc2cccs2)nnc1-c1ccco1,-1%,6%,?,-2%,0%
Cc1ccc(/C=C2\SC(N)=NC2=O)s1,8%,?,?,10%,3%
N#CCCN1CCN(C(=S)c2ccc(-c3cccc(Cl)c3)o2)CC1,22%,19µM*,20%,?,?
SMILES,NPC1 promoter act,FLuc counter,SMN2 splice enh,Rab9 promoter act,ELG1 genotoxic
O=C(/C=C/c1ccc2c(c1)OCCO2)N1CCN(c2ccc(F)cc2)CC1,-3%,24µM*,.,-2%,-4%
CC(C)(C)c1ccc(/C=N/n2cnnc2)cc1,1%,19µM*,12%,-8%,8%
CC(c1ccccn1)N(C)C(=O)c1ccc2nc(Cc3ccccc3F)oc2c1 (stereo not given),?,6.7µM*,.,2.8µM*,13µM*
CCCCN(C(=O)CSCc1ccc(C)cc1)c1c(N)n(CCC)c(=O)[nH]c1=O,-10%,7%,.,4%,-1%
COc1ccc(CNc2nc3ccccc3n2C)c(OC)c1,3.2µM*,12µM*,.,2.5µM*,?
Cc1c2cn[nH]c(=O)c2c(C)n1-c1ccccc1,3%,6µM*,.,4%,18%
O=C1/C(=C/c2cccc(O)c2)SC(=S)N1CC1CCCO1 (stereo not given),-13%,?,.,-9%,5%
COc1cc(/C=N/N=C/c2cc(OC)c(O)c(OC)c2)cc(OC)c1O,0%,17µM*,14%,0%,3%
CCN(CC)CCCCCCCCOC(=O)c1cc(OC)c(OC)c(OC)c1,-11%[46.1 µM],7%,22%,-16%[46.1 µM],18µM*
COc1ccc(/C=C2\CC/C(=C\c3ccc(OC)c(OC)c3)C2=O)cc1OC,1%,1.2µM*,4%,-6%,12%
O=C(c1cc(-c2ccncc2)nc2ccccc12)N1CCN(c2ccccc2O)CC1,-5%,?,.,0%,-17%
CCOC(=O)c1sc(NC(=S)NC(=O)C2CCCC2)cc1C,17%,-10%,.,10%,-1%
O=C(N/N=C/c1nn(-c2ccccc2)cc1-c1ccccc1)c1ccncc1,2%,9.5µM*,?,-2%,-1%
COc1ccc(N/C=C/C(=O)c2ccc(OC)c(OC)c2)cc1,8%,2.4µM*,.,-2%,13%
Cc1onc(-c2ccccc2)c1C(=O)Nc1nnc(CC(C)C)s1,-4%,0%,.,1%,-6%
CC(C)COc1ccc(C(=O)NCc2ccco2)cc1,2%,?,16%,20%,?
Cc1ccc(C2=NN3C(=O)c4ccccc4C3C2)cc1 (stereo not given),?,17µM*,.,?,?
COc1ccccc1Nc1nc2ccccc2[nH]1,?,9.5µM*,6%,?,11%
O=C(Nc1cccc2ccccc12)C1CCCC1,0%,4%,.,-3%,1%
Cc1[nH]n(C(N)=S)c(=O)c1N=Nc1ccc(Br)cc1,3.5µM*,2.4µM*,.,2.8µM*,?
CC(C)Sc1nnc(NC(=O)c2ccco2)s1,?,17µM*,.,?,?
O=C(O)Cc1ccc(NC(=O)Nc2ccc3c(c2)OCO3)cc1,26%,9.5µM*,.,?,?
Nc1ccc(C(=O)Nc2ccccc2C(=O)O)cc1,24%,6µM*,-13%,20%,?
CC(C)(C)c1ccc(OCc2nnc(SCC(N)=O)n2N)cc1,1%,-18%,9%,1%,-1%
COc1cc(C(=O)Nc2nc(N)n(-c3ccccc3)n2)cc(OC)c1OC,3%,3%,?,17%,16%
CCOc1ccc(NC(=O)CSc2cn(CC(=O)N3CCCCCC3)c3ccccc23)cc1,.,-1%,.,.,.
CNC(=O)Nc1ccc2nc(C)oc2c1,-7%,3%,.,-9%,0%
Cc1csc2nc(CSc3nncn3-c3ccccc3)c(Br)n12,-3%,4%,7%,0%,0%
